Laboratory results from PubChem BioAssay (NCATS).
Records with an inconclusive call do not appear. Where a call stands in place of a potency, no number is given. The source made the active and inactive calls. Unless noted, calls come from the whole dose curve; as a rule, active = well fitted curve in the direction sought with a large enough effect; inconclusive = small, poorly fitted or top-dose-only effect, or another doubt; inactive = no such curve, though single readings can be large; an effect the other way counts as inactive or inconclusive.

Legend:
[1] = qHTS for differential inhibitors of proliferation of Plasmodium falciparum line W2 (AID 1883); conditions: Potency: Plasmodium falciparum W2 proliferation inhibition;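 note: potency is the fitted concentration of half-maximal effect; parasites grown with compound for 72 h before lysis and staining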
[2] = qHTS Assay for Modulators of Human Peripheral Myelin Protein 22 (PMP22) Expression/Activity (AID 1967; active = well fitted curve in the direction sought with a large enough effect in the signal ratio; the % refers to the signal ratio)
Outline: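 Engineered MSC80 cells, Pmp22-promoter green and EF-alpha red luciferase reporters; 24h compound treatment at 37 °C. Concentration-response fits on green, red and ratio signals, each overlap-corrected, with %Activity normalized to untreated wells.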

[3] = target: RecQ-like DNA helicase BLM (Homo sapiens) (UniProt P54132); test: qHTS Validation Assay for Inhibitors of Bloom's syndrome helicase (BLM) (AID 2364); note: potency is the fitted concentration of half-maximal effect
Outline: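 50 nM BLM preincubated 15 min at room temperature with compound in pH 8.0 Tris buffer containing 2.5 ug/ml poly(dI-dC); started with 200 nM TAMRA/BHQ-2 forked duplex and 2 mM ATP (final). Unwinding read as TAMRA fluorescence increase, two reads 2 h apart.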

[4] = target: M-phase phosphoprotein 8 (Homo sapiens) (UniProt Q99549); test: qHTS Validation Assay for Inhibitors for MPP8 Chromodomain Interactions with Methylated Histone Tails (AID 488949); note: potency is the fitted concentration of half-maximal effect; nearly all actives have a fitted effect of over 55% in size
Outline: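 Chemiluminescent proximity assay: histidine-tag capture via nickel acceptor beads, biotin peptide via streptavidin donor beads. Protein and peptide each at 50 nM, pH 7.4, with 30 min incubations at room temperature for complex formation, compound exposure and bead binding.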

[5] = target: Transient receptor potential cation channel subfamily V member 1 (Homo sapiens) (UniProt Q8NER1); test: HTS Assay for Compounds that Act as Enhancers of the Vanilloid Receptor 1 (AID 488979)
Outline: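 TRPV1 cells loaded with Fluo-8 calcium dye; compound added and Ca2+ signal (ex 480/em 520 nm) followed 3 min, then capsaicin at EC20 added and read 2 more min to detect enhancement.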

[6] = target: Thyrotropin receptor (Homo sapiens) (UniProt P16473); test: qHTS Assay for Antagonists of the Thyroid Stimulating Hormone Receptor (AID 488980); note: series mostly up to about 58 µM
Outline: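 Inhibition of TSH-stimulated cAMP accumulation was quantified by homogeneous time-resolved FRET in TSHR-transfected HEK293 cells. Agonist: TSH, 4 nM final (EC80).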

[7] = target: Thyrotropin-releasing hormone receptor (Homo sapiens) (UniProt P34981); test: qHTS for Small Molecule Agonists and Allosteric Enhancers of Human TRH Receptor: Validation Screen for Agonists (AID 493127;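 active = calcium activation more than 3 SD above the typical response in the agonist read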;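 note: intracellular calcium rise by fluo-8 fluorescence before TRH EC20 addition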); conditions: TRH receptor agonist cell assay; at 2 µM; stronger effect = higher value
Outline: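 Read-out: intracellular calcium release measured kinetically by FDSS (fluo-8, ex 480/em 530 nm), 1 reading/s after a 10-cycle baseline. TRHR cells, 2000/well, cultured 18 h at 33.5C, dye-loaded at room temp. Compound-evoked positive calcium signal flags agonists.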

[8] = Validation screen for small molecules that induce DNA re-replication in SW480 colon adenocarcinoma cells (AID 504364)
Outline: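 Read-out: total Hoechst intensity of nuclei by fluorescence scanning imager; hits raise the fraction of nuclei with elevated DNA content. Cells received compound for 48 hr at 37 C before a 40 min stain.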

[9] = target: Voltage-gated inwardly rectifying potassium channel KCNH2 (Homo sapiens) (UniProt Q12809); test: qHTS Assay for Small Molecule Inhibitors of the Human hERG Channel Activity (AID 588834);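 note: top concentration of the series differs between compounds; lower thallium flux fluorescence means stronger hERG block; nearly all actives have a fitted effect of over 50% in size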
Outline: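 Homogeneous FluxOR thallium flux assay using hERG-expressing U2OS cells (BacMam). Compound treatment about 10 minutes preceded stimulation; reduced fluorescence taken as channel block.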

[10] = P-glycoprotein substrates identified in KB-3-1 adenocarcinoma cell line, qHTS therapeutic library screen (AID 1346986); note: nearly all actives have a fitted effect of over 60% in size
Outline: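 Viability by CellTiter-Glo after 72 h compound exposure at 37 degree C, 5% CO2. Cytotoxic call: curve class -1.1 to -2.4, maximum response >50%, AC50 < 10 uM, compared across KB-3-1 and P-gp-overexpressing KB-8-5-11.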

[11] = qHTS to identify inhibitors of the type 1 interferon - major histocompatibility complex class I in skeletal muscle: primary screen against the NCATS Mechanism Interrogation Plate v5.0 (MIPE) Libary (AID 1347411); note: nearly all actives have a fitted effect of over 65% in size
Outline: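 HLA-B HiBit myoblasts, dexamethasone-free medium + 4 ng/ml IFN-b, 24 h compound, 11-pt 1:3 from 46 uM final. Readout: Nano-Glo HiBiT lytic luminescence after 10 min lysis, RT.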

[12] = target: N-terminal Xaa-Pro-Lys N-methyltransferase 1 (Homo sapiens) (UniProt Q9BV86); test: Confirmatory qHTS for Inhibitors of N-terminal methyltransferase 1 (NTMT1): MTaseGlo Assay (AID 1645874); note: potency is the fitted concentration of half-maximal effect; nearly all actives have a fitted effect of over 65% in size
Outline: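 Inhibition was derived from luminescence after SAH-to-ATP conversion, scaled between no-enzyme and DMSO wells, then fitted by 4-parameter Hill. Conditions: 125 nM NTMT1, 100 uM SAM, 1 uM SPKRIA, 30 min RT.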

[13] = Primary qHTS for inhibitors of nuclear receptor binding SET domain protein 2 (NSD2) in an isogenic RCH-ACV NSD2 p.E1099K mutant (9B) (AID 1645876); note: nearly all actives have a fitted effect of over 70% in size
[14] = Primary qHTS for inhibitors of nuclear receptor binding SET domain protein 2 (NSD2) in an RCH-ACV wild type WT cells (2C) (AID 1645877); note: nearly all actives have a fitted effect of over 70% in size
[15] = target: Glutathione peroxidase 1 (Homo sapiens) (UniProt P07203); test: Primary qHTS Assay for Inhibitors of Recombinant Selenoprotein Glutathione Peroxidase 1 (GPX1) (AID 1845191); note: nearly all actives have a fitted effect of over 65% in size
Outline: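 GR-coupled readout: NADPH consumption tracked by fluorescence, ex 340/em 450 nm, at t=0 and after 15 min at RT. Final mix 10 nM GPX1, 1 mM GSH, 0.5 mM CHP, 0.5 mM NADPH, 100 nM GR, 0.01% BSA, following 30 min enzyme–compound preincubation.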

[16] = target: Phospholipid hydroperoxide glutathione peroxidase GPX4 (Homo sapiens) (UniProt P36969); test: Primary qHTS Assay for Inhibitors of Recombinant Selenoprotein Glutathione Peroxidase 4 (GPX4) (AID 1845192); conditions: outcome: dose series up to 50 µM unless noted; note: potency is the fitted concentration of half-maximal effect; nearly all actives have a fitted effect of over 65% in size
Outline: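 Steps: GPX4 plus compound, 30 min RT; add GR/GSH/NADPH master mix; start with cumene hydroperoxide; read 340/450 nm fluorescence at 0 and 15 min. Finals were 200 nM GPX4, 1 mM GSH, 0.5 mM CHP, 0.5 mM NADPH, 100 nM GR.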

[17] = qHTS drug screen for cell cycle checkpoint inhibitors in PARPi-resistant BRCA-mutant ovarian cancer cell lines. (AID 1963452; calls by dose curve); conditions: PEO1/OlaR viability, CellTiter-Glo luminescence, 96 h, stronger effect = lower value
Outline: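 PEO1, PEO4 and PEO1/OlaR ovarian cancer cells, 600 per well, exposed 96 h at 37C to a dilution series. Viability read by CellTiter-Glo luminescence, normalized to DMSO and empty wells; activity summarized as Z-AUC.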

Transient receptor potential cation channel subfamily V member 1 (Homo sapiens), sequence (Q8NER1 whole entry, looked up): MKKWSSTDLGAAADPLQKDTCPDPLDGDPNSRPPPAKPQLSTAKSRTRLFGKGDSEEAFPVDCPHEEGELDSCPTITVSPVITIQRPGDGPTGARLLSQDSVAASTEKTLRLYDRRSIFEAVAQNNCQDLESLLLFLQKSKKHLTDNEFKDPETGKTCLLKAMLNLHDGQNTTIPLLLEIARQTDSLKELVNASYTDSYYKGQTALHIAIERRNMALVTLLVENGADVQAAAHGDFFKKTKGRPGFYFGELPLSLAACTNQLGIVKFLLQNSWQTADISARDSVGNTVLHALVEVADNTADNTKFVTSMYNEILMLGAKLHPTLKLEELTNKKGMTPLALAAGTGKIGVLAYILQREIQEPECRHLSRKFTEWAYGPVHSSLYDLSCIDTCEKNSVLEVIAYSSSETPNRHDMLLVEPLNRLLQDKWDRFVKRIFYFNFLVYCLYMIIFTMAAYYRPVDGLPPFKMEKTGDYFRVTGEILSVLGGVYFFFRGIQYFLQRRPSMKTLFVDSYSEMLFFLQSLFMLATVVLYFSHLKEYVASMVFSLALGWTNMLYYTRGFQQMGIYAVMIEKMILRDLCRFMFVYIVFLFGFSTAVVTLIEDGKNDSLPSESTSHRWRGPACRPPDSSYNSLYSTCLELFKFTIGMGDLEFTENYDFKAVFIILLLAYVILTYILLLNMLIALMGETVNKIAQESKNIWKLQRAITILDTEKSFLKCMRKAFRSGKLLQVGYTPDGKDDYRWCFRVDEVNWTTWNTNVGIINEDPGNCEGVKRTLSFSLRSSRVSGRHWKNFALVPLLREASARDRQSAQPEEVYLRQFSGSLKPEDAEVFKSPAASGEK
RecQ-like DNA helicase BLM (Homo sapiens), sequence (P54132 whole entry, looked up): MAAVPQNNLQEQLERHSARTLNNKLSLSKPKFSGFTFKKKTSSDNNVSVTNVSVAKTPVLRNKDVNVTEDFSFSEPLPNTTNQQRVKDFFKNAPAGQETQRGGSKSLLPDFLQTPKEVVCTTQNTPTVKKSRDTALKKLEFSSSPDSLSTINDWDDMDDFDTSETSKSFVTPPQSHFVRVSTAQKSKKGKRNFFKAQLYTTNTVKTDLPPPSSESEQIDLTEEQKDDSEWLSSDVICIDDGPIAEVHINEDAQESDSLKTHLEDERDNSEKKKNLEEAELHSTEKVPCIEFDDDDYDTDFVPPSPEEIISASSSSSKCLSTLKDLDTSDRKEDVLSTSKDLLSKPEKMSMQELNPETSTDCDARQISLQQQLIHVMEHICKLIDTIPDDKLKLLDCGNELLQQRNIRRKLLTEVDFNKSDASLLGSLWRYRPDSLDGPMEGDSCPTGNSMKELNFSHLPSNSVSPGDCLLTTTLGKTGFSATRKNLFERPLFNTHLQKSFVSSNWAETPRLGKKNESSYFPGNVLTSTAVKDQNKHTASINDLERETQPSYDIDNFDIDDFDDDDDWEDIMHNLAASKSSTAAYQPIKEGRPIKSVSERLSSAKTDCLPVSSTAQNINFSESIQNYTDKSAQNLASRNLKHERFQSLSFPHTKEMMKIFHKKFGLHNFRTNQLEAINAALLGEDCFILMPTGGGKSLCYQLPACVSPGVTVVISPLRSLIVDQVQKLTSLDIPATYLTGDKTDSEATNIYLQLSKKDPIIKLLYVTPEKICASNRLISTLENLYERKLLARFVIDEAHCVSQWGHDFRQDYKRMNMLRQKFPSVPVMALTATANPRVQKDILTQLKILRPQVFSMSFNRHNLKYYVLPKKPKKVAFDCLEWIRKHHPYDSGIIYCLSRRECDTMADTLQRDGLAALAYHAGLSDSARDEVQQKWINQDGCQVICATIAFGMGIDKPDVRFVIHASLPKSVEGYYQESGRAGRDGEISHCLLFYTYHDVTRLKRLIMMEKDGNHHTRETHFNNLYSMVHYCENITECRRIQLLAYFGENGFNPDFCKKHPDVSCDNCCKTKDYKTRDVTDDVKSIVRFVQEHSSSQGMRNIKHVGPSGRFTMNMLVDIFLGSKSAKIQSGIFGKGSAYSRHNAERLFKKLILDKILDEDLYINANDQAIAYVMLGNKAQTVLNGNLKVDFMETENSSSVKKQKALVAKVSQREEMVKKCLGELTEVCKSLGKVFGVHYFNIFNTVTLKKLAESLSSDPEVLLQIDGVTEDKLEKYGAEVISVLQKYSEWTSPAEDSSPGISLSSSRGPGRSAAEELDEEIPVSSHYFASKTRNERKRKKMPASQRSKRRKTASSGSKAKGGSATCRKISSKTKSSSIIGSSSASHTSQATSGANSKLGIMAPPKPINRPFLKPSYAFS
N-terminal Xaa-Pro-Lys N-methyltransferase 1 (Homo sapiens), sequence (Q9BV86 whole entry, looked up): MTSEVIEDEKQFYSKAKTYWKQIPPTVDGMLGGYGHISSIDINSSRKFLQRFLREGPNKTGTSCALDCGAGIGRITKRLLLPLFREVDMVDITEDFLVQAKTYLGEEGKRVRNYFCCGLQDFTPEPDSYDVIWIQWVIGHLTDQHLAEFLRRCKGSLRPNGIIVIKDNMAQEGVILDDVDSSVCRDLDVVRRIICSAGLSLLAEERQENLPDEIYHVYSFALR
M-phase phosphoprotein 8 (Homo sapiens), sequence (Q99549 whole entry, looked up): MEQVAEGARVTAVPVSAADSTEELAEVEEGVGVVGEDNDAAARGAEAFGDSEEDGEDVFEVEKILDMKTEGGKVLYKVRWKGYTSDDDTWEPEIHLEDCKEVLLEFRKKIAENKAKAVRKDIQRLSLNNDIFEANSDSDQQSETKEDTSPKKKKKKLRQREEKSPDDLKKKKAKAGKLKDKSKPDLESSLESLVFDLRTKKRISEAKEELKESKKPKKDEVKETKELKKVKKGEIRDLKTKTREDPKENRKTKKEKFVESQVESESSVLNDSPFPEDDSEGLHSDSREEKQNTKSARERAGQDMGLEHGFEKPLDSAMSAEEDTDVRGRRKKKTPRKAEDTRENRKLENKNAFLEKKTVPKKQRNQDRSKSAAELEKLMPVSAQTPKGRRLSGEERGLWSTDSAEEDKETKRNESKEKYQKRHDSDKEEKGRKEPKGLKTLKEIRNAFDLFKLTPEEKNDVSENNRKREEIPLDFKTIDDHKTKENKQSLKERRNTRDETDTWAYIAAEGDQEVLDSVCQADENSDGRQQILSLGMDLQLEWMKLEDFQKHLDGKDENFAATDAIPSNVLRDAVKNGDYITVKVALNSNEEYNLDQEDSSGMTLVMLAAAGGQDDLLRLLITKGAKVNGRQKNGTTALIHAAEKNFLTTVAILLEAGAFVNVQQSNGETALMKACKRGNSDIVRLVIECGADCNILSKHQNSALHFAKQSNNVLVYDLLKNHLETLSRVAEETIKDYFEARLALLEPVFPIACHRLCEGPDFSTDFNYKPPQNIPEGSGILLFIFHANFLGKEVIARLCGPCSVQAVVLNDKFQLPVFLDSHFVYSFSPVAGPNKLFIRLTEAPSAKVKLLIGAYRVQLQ
Thyrotropin receptor (Homo sapiens), sequence (P16473 whole entry, looked up): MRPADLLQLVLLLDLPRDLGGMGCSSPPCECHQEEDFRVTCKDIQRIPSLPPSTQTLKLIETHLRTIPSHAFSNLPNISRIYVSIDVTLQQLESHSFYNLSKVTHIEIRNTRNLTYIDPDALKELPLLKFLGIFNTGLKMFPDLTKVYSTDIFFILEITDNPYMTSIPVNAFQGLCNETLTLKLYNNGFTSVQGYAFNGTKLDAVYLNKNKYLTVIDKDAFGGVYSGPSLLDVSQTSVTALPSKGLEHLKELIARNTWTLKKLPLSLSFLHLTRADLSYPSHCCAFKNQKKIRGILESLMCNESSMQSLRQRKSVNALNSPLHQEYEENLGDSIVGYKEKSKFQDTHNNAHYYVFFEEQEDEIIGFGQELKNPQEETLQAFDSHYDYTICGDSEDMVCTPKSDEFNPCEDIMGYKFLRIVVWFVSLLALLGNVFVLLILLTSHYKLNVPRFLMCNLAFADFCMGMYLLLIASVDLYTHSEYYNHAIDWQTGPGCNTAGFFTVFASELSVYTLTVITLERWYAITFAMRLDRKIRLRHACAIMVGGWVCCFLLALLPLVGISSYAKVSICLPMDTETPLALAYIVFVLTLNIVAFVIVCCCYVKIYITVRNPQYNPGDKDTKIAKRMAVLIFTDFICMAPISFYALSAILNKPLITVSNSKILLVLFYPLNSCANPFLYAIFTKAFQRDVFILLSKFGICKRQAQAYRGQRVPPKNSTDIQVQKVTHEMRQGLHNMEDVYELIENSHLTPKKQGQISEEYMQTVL
Glutathione peroxidase 1 (Homo sapiens), sequence (P07203 whole entry, looked up): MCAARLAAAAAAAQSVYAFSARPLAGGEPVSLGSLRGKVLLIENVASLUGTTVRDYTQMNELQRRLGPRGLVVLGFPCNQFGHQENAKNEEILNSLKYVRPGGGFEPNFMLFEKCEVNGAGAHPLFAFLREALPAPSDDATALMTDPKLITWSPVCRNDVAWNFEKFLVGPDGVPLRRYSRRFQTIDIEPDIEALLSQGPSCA
Phospholipid hydroperoxide glutathione peroxidase GPX4 (Homo sapiens), sequence (P36969 whole entry, looked up): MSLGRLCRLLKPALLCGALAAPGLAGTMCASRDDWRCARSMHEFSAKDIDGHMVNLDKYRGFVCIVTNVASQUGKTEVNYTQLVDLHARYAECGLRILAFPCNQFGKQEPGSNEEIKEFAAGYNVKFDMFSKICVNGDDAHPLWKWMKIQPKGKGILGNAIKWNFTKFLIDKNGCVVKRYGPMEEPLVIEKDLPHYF
Thyrotropin-releasing hormone receptor (Homo sapiens), sequence (P34981 whole entry, looked up): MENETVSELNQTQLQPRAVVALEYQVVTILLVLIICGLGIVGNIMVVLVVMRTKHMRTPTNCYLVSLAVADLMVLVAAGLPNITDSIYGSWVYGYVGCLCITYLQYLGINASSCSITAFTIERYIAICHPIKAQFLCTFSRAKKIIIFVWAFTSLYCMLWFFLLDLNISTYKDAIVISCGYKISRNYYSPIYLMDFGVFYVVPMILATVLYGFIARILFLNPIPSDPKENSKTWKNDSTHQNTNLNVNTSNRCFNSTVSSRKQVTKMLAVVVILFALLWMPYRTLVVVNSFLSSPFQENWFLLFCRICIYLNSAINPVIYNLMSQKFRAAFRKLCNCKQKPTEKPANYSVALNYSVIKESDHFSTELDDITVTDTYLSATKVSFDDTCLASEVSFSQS

## CC(C)=CCC/C(C)=C/CC/C(C)=C/CSc1ccccc1C(=O)O
[1]
  Potency: 11.2 µM (active)
[2]
  outcome: inactive
[3]
  Potency: 31.6 µM (active)
[4]
  Potency: 56.2 µM (active)
[5]
  outcome: inactive
[6]
  outcome: inactive
[7]
  activation: 1.12% (inactive)
[8]
  outcome: inactive
[9]
  Potency: inactive
[10]
  Potency: inactive
[11]
  Potency: inactive
[12]
  Potency: 39.8 µM (active)
[13]
  Potency: inactive
[14]
  Potency: inactive
[15]
  Potency: inactive
[16]
  Potency: 16.1 µM (active)
[17]
  Z-AUC: 0.993 (inactive)
[17]; measured here: PEO1 parental Z-AUC
  Z-AUC: 0.837
[17]; measured here: PEO4 Z-AUC
  Z-AUC: 0.897
